The values below come from PubChem BioAssay (NCATS).

Assay [1] deals with T1, Hexokinase-4 (Homo sapiens) + Glucokinase regulatory protein (Homo sapiens) (UniProt P35557+Q14397). Nature of the assay: qHTS assay for inhibitors of recombinant human GCK-GKRP interaction: ADP-Glo assay (AID 743206). Further: potency means the concentration at half of the fitted maximal effect. Put shortly:
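GST-GCK and FLAG-GKRP (15 nM each in the dispensed mix, with 2 uM S6P) react with 0.4 mM ATP and 5 mM glucose (final) in Hepes pH 7.6 for 60 min at room temperature. ADP is measured by ADP-Glo luminescence.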

In assay [2] the target is T1, Hexokinase-4 (Homo sapiens) + Glucokinase regulatory protein (Homo sapiens). The experiment in a line: qHTS assay for inhibitors of recombinant human GCK-GKRP interaction: HTRF assay (AID 743207). Further: potency means the concentration at half of the fitted maximal effect. Put shortly:
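HTRF read-out (ex 320 nm; 615/665 nm emission) after 60 min RT equilibration of 5 nM GST-GCK, 5 nM FLAG-GKRP, 2 uM S6P, compound and anti-FLAG/anti-GST detection antibodies; signal normalized between DMSO wells with and without GCK.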

Assay [3] is described as follows: qHTS Assay for Identifying Gametocytocidal Compounds (AID 743244).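 Further: on the % scale 0 is the no-effect control and ±100 the full control effect; actives lower the fluorescent signal which means gametocytes are killed.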 The conditions noted are these: P. falciparum 3D7 stage III-V gametocytes, alamarBlue, 72 h; max response: stronger effect = lower value. Summed up: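 In this qHTS viability screen, late-stage 3D7 gametocytes are incubated with compound for 72 h, then with alamarBlue for 24 h; reduced resorufin fluorescence marks killing.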

The nature of assay [4]: qHTS assay for measurement of the activity of small molecule inhibitors on Zika virus induced Caspase-3 activity in human iPSC derived neural progenitor cells (hNPCs) (AID 1224857). Further: % of control where 0% means no effect; nearly all actives have a fitted effect of over 65% in size. Put shortly: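 In medium with heparin 2 ug/ml and cyclopamine 2 uM, hNPCs (350 cells/well) received compound for one hour and then Zika virus at 2 FFU/cell; caspase activity was measured by Caspase-Glo 3/7 luminescence 6 h post-infection.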

Assay [5] is described as follows: qHTS assay for measurement of the activity of small molecule inhibitors on Zika virus induced Caspase-3 activity in human astrocytoma cells (AID 1224859).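 Further: plate controls were ZIKV-infected untreated cells for no effect and uninfected cells for full effect.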 Put shortly:
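A cell-based luminescent caspase-3/7 assay used SNB-19 cells infected with ZIKV (2 FFU/cell) for 6 h following 1 h compound pretreatment.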

The target in assay [6] is Atrial natriuretic peptide receptor 1 (Homo sapiens) (UniProt P16066). Nature of the assay: Natriuretic polypeptide receptor (hNpr1) antagonism - Pilot screen (AID 1347049; calls by dose curve;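 further: agonist-evoked cGMP luminescence read 20 min after hNppA addition; series mostly up to about 58 µM; on the % scale 0 is the no-effect control and ±100 the full control effect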). Put shortly:
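Readout is cGMP-driven firefly luciferase luminescence in HEK293 cells carrying hNpr1 and a PDE5-domain GloSensor, read before and 20 min after 0.1 nM hNppA stimulation. Cells had 2% substrate reagent for 2 h and test compound for 30 min.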

For assay [7], the target named is Atrial natriuretic peptide receptor 2 (Homo sapiens) (UniProt P20594). The experiment in a line: Natriuretic polypeptide receptor (hNpr2) antagonism - Pilot subtype selectivity assay (AID 1347050; calls by dose curve; further: on the % scale 0 is the no-effect control and ±100 the full control effect). Put shortly: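 Pilot selectivity screen against hNpr2: HEK293 cGMP-sensor cells are treated with LOPAC1280 compounds, then with hNppC peptide at 1 nM final. The cGMP-driven luminescence change over 20 min at room temperature is the read-out.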

The nature of assay [8]: NS1 protein of Zika virus - qHTS assay to identify small molecule inhibitors in human HEK 293 cells (AID 1347053).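 Further: series mostly up to about 46 µM; plate controls were infected untreated cells for no effect and uninfected cells for full effect; nearly all actives have a fitted effect of over 55% in size.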 Summed up:
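Inhibition of NS1 expression was scored in HEK 293 cells given compound 1 h ahead of MR766 virus (MOI = 0.5). Following 24 h at 37 C, two anti-NS1 antibodies generated a TR-FRET signal, scaled between uninfected and infected controls.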

Assay [9] in a line: Natriuretic polypeptide receptor (hNpr1) antagonism - Pilot counterscreen GloSensor control cell line (AID 1347045; calls by dose curve; further: series mostly up to about 38 µM; on the % scale 0 is the no-effect control and ±100 the full control effect). Summed up:
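This counterscreen uses HEK293 cells expressing the GIP/pGS-40F cGMP biosensor. Compound-treated cells are challenged with 50 uM sodium nitroprusside, and the luciferase signal is compared before and after stimulation.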

Values without a mark were called inactive. Inconclusive results are not listed. Calls of active or inactive are those of the source. Unless noted, the call rests on the fitted dose curve; in most records, active means well fitted curve in the direction sought with a large enough effect; inconclusive means small, poorly fitted or top-dose-only effect, or another doubt; inactive means no such curve, though single readings can be large; an effect the other way counts as inactive or inconclusive.

T1 sequence (P35557 whole entry, looked up): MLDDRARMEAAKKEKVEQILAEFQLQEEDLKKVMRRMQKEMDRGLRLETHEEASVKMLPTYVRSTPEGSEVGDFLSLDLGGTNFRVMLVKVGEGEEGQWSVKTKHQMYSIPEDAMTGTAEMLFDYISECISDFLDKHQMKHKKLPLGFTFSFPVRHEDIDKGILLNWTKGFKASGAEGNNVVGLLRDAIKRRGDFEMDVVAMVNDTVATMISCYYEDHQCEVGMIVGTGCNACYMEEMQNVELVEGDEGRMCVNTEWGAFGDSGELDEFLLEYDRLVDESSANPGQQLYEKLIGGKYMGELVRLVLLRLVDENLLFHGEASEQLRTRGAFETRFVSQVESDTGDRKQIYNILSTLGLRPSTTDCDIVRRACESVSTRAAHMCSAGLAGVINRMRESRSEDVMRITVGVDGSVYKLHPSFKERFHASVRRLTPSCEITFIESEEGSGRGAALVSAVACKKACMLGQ
T1 sequence (Q14397 whole entry, looked up): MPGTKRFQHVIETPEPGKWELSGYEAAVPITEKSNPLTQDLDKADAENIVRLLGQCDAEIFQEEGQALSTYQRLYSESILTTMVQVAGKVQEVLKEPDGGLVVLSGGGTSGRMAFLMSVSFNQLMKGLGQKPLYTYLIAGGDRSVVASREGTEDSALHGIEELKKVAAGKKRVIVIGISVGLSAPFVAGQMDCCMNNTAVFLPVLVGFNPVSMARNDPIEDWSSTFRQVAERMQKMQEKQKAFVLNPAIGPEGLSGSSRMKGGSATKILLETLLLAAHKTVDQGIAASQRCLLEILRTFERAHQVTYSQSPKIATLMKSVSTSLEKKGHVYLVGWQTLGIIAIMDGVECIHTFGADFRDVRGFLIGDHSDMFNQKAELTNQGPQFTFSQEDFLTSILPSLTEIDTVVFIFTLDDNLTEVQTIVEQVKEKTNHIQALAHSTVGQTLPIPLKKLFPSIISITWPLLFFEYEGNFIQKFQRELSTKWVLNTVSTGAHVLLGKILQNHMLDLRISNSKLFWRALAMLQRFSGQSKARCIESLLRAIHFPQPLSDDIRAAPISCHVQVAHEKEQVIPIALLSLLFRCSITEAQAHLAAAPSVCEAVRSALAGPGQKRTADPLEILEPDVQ
Sequence of Atrial natriuretic peptide receptor 2 (Homo sapiens) (P20594 whole entry, looked up): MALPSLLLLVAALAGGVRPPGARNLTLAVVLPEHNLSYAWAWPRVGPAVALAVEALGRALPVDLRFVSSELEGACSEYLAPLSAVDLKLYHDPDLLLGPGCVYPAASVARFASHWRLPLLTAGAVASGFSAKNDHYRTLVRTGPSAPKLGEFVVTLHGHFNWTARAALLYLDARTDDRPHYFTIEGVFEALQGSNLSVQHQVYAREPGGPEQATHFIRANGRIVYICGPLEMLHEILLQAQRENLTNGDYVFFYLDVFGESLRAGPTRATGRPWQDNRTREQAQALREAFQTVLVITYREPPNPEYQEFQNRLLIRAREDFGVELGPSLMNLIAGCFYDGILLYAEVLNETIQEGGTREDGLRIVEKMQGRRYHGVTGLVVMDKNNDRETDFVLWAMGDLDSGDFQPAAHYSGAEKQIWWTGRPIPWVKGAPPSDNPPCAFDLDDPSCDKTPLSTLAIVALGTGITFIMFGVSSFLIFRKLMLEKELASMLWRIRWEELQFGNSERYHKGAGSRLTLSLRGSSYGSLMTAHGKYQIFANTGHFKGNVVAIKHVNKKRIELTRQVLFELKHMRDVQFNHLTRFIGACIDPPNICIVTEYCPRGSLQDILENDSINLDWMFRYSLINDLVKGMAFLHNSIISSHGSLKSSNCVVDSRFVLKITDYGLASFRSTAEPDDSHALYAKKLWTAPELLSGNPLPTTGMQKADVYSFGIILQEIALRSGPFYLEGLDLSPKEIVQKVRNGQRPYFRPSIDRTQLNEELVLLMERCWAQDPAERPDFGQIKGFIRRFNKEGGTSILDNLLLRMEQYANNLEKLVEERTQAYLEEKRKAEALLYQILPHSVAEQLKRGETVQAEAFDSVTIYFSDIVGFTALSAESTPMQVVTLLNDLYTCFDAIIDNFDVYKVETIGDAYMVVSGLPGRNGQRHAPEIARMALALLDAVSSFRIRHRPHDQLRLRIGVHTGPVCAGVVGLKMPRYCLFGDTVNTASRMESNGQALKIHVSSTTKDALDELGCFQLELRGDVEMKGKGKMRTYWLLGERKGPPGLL
Sequence of Atrial natriuretic peptide receptor 1 (Homo sapiens) (P16066 whole entry, looked up): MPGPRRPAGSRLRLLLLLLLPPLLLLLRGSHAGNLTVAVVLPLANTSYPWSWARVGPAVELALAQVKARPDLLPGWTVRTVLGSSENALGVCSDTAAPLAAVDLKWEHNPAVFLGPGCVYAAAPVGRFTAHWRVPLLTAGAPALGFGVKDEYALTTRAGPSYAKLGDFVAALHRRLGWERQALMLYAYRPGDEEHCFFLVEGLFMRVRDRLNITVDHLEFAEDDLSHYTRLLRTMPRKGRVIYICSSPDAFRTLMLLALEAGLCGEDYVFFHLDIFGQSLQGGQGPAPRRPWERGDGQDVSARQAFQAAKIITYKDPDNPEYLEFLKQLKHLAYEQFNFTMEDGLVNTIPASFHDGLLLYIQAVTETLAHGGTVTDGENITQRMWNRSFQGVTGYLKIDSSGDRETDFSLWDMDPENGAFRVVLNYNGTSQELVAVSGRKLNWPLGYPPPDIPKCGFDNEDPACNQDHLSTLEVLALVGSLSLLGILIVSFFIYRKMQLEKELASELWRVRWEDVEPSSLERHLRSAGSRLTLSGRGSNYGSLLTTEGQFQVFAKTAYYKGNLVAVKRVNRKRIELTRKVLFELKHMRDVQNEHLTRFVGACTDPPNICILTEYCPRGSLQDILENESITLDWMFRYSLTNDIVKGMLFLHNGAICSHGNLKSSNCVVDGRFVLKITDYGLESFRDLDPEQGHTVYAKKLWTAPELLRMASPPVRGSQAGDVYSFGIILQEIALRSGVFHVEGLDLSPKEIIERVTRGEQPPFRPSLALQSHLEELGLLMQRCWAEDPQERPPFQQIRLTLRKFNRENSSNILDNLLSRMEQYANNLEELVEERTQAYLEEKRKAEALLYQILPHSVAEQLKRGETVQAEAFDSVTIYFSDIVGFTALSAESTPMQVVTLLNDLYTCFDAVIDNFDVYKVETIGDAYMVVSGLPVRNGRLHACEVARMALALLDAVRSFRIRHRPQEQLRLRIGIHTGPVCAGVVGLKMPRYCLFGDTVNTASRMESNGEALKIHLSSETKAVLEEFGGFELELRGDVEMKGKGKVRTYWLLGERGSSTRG

As to `NS(=O)(=O)c1cccc2c1c([N+](=O)[O-])cc1nc(O)c(O)nc12`, the Potency result in [1], in [2], in assay [4], in [5], in assay [6] and in assay [7] was “inactive” each time. The Potency result in assay [8] was “inactive”. The max response in [3] was 24.6%.

As for `Cc1cc2c(cc1Cl)N(C(=O)Nc1ccnc3ccccc13)CC2`, the Potency result in [1], in [2], in [4], in assay [5], in [7] and in assay [8] was “inactive” each time. In addition, the max response in [3] is 6.93%.

As to `COc1cccc(OC)c1OCCNCC1CSc2ccccc2O1` (stereo not given), the Potency entry in assay [1], in assay [2], in assay [4], in [5] and in assay [8] was “inactive” in each case. Moreover, the max response in assay [3] was 8.7%.

As for `COc1ccccc1N1CCN(CCCCN2C(=O)c3ccccc3C2=O)CC1`, the Potency result in assay [1], in assay [2], in assay [4], in [5], in assay [6] and in assay [7] was “inactive” each time. The Potency entry in [8] was “inactive”. Further, the max response in assay [3] was 10.1%.

Turning to `N[C@H](C(=O)O)[C@H]1C[C@@H]1C(=O)O`, the Potency entry in assay [2], in [4], in assay [5], in assay [6], in assay [7] and in [8] was “inactive” each time. Moreover, the max response in assay [3] was 18.4%.

Regarding `O=C(O)Cc1c[nH]c2ccc(O)cc12`, the Potency entry in assay [1], in [2], in assay [4], in assay [9] and in assay [6] was “inactive” each time. Moreover, the max response in assay [3] was -2.34%.

Take `NCC(O)c1ccc(O)c(O)c1` (stereo not given): the Potency entry in [1], in assay [2], in [5], in assay [9], in [6] and in [7] was “inactive” throughout. For the same compound, the Potency entry in assay [8] was “inactive”.

Consider `COc1ccc(NC(=O)c2ccc(-c3ccc(-c4noc(C)n4)cc3C)cc2)cc1N1CCN(C)CC1`, for which the Potency result in assay [1], in [2], in assay [4], in [9], in assay [6] and in assay [7] was “inactive” in each case.

On to `NC1(C(=O)O)CCc2cc(C(=O)O)ccc21` (stereo not given), for which the Potency entry in assay [2], in assay [4], in [9], in assay [6], in assay [7] and in assay [8] was “inactive” in each case.

For the compound `O=c1[nH]c(=S)[nH]c(-c2ccccc2)c1Cc1c(O)ccc2ccccc12`, the Potency result in [1], in [2], in assay [4], in assay [9], in assay [6] and in assay [7] was “inactive” throughout. Moreover, in [8], the Potency result was “inactive”. Also, the max response in assay [3] is 1.54%.

As to `O=S(=O)(c1cccc2c(Cl)cccc12)N1CCCNCC1`, the Potency entry in assay [1], in [2], in assay [4], in assay [9], in assay [6] and in assay [7] was “inactive” throughout.

Turning to `O=C(O)CCC/C=C\C[C@@H]1[C@@H](/C=C/[C@H](O)C2Cc3ccccc3C2)[C@@H](F)C[C@@H]1O`, the Potency entry in assay [1], in [2], in assay [4], in assay [9], in [6] and in assay [7] was “inactive” throughout. Also, the Potency entry in [8] is “inactive”. Besides, in assay [3], the max response is -7.09%.

`CCC(=O)N1CCN(C(=O)c2ccccc2)CC1`: the Potency entry in [1], in assay [2], in assay [4], in assay [9], in assay [6] and in assay [7] was “inactive” each time. Besides, in assay [8], the Potency result is “inactive”. The max response in assay [3] is 9.08%.

Turning to `CC(C)Cn1c(=O)n(C)c(=O)c2[nH]cnc21`, the Potency entry in assay [1], in assay [2], in [4], in assay [9], in assay [6] and in assay [7] was “inactive” in each case. For the same compound, the Potency result in assay [8] was “inactive”.

As to `O=C(O)C1=CCCN(CCON=C(c2ccccc2)c2ccccc2)C1`, the Potency result in assay [1], in [2], in [4], in assay [9], in assay [6] and in assay [7] was “inactive” in each case. Besides, in assay [8], the Potency result is “inactive”. Also, the max response in assay [3] was -12.8%.

Consider `O=C(O)C1=CC(=C(c2ccc(O)c(C(=O)O)c2)c2ccc(O)c(C(=O)O)c2)C=CC1=O`, for which the Potency is 4.47 µM (active) in assay [1] and 2.51 µM (active) in assay [2]. In assay [3], the max response is 21.2%. The Potency entry in assay [4], in [9], in assay [6] and in [8] was “inactive” in each case.

Consider `O=c1[nH]ccc2c(O)cccc12`, for which the Potency entry in assay [1], in assay [2], in assay [4], in [9], in assay [6] and in assay [7] was “inactive” throughout. Further, in assay [8], the Potency entry is “inactive”.
